Rows were chosen to be rich in hits. Some 4.1% of all compounds tested hit in one or more screens of this group.
hcDAF-12 act = activates DAF-12 receptor from parasite H. contortus. HEK293 hcDAF-12 lit1-tk-luc reporter, luminescence; 0% DMSO, 100% Δ7-dafachronic acid. activation, % at 6.8 µM. 370,000 compounds, 1.4% hits. AID 652067;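 active = activation above the mean of all tested compounds plus 3 SD, cut at about 5.5% in these data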;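 also: 100% = response to 3 µM Δ7-dafachronic acid high control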
hgDAF-12 ag = hgDAF-12 agonism, primary luciferase screen. HEK293 GAL4-hgDAF12 UAS-luciferase reporter, agonist luminescence; normalized to butyrate control. activation, % at 6.8 µM. 370,000 compounds, 1.8% hits. AID 687014;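 active = activation above a cutoff set at the mean of all screened compounds plus 3 SD, cut at about 10% in these data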;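 also: 0% = DMSO wells and 100% = sodium butyrate wells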
ssDAF-12 act = activates DAF-12 receptor from parasite S. stercoralis. HEK293 ssDAF-12/GRIP1 lit1-tk-luc reporter, luminescence; % of 3 µM dafachronic acid response. activation, % at 6.8 µM. 370,000 compounds, 1% hits. AID 652126;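 active = activation above the mean over all tested compounds plus 3 SD, cut at about 0.9% in these data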;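 also: 0% = DMSO-only wells and 100% = 3 µM delta7-dafachronic acid wells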
DAX1 inh-1 = inhibitors of DAX1 repression of SF-1 activated StAR promoter | HEK293T StAR-luciferase reporter, SF-1/DAX-1 repression relief | inhibition, % at 6.8 µM | 370,000 compounds, 1.1% hits | AID 652010;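 active = inhibition above the mean over all tested compounds plus 3 SD, cut at about 3.6% in these data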;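 also: 0% = DAX-1 cells with DMSO and 100% = cells lacking DAX-1 with DMSO; higher inhibition means more luminescence from relief of DAX-1 repression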
DAX1 inh-2 = inhibits human nuclear receptor DAX1; 340,000 compounds, 0.99% hits; P51843; HEK293 Gal4-DAX1 luciferase reporter, luminescence; inhibition, % at 6.75 µM;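 active = inhibition above the mean over all tested compounds plus 3 SD, cut at about 4.2% in these data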;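 also: 0% = DAX1-transfected cells with DMSO and 100% = empty-vector control cells with DMSO; inhibition shows as a rise in luminescence from relieved DAX1 repression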
Target sequence (P51843 207-470 limits assumed): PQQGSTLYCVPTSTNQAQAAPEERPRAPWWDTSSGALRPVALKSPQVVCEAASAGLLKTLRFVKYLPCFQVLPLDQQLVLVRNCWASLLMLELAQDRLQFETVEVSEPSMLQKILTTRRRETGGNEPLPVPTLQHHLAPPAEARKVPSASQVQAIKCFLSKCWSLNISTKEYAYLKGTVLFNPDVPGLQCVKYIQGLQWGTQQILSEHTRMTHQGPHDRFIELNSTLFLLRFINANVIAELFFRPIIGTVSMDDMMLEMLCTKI
DAX1 conf = confirmation of human DAX1 (NR0B1) inhibitors | inhibition, % at 6.8 µM | 2,400 compounds, 87% hits | HEK293T StAR-promoter luciferase reporter, SF-1/DAX-1 repression | shares compounds with DAX1 inh-1;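 active = inhibition above the average of every tested compound plus 3 SD, cut at about 3.8% in these data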;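 also: 0% = DAX-1 cells with DMSO and 100% = no DAX-1 control cells with DMSO; active compounds raise luminescence by relieving repression of the StAR reporter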
SF1 AF2mut Luc = counter-screen for DAX1 inhibitors: nonselective inhibitors with SF-1 AF2 mutant; HEK293 StAR-luciferase, luminescence; shares compounds with DAX1 inh-1; inhibition, % at 6.8 µM; AID 652136; 2,400 compounds, 78% hits;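 active = inhibition above the mean of all tested compounds plus 3 SD, cut at about 3% in these data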;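 also: 0% = DAX-1 transfected cells with DMSO and 100% = cells without DAX-1 with DMSO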
LXR ag = LXR-beta agonism as hcDAF-12 counter-screen; shares compounds with hcDAF-12 act; HEK293 Gal4-LXR tk-luc reporter, luminescence, 24 h; normalized: DMSO 0%, positive control 100%; activation, % at 6.8 µM; 3,400 tested, under 10 active; AID 743027;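 active = mean percent activation of the reporter above a cutoff set as the average over tested compounds plus their standard deviation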
Target sequence (P55055 whole entry, looked up, the tested form may be a part): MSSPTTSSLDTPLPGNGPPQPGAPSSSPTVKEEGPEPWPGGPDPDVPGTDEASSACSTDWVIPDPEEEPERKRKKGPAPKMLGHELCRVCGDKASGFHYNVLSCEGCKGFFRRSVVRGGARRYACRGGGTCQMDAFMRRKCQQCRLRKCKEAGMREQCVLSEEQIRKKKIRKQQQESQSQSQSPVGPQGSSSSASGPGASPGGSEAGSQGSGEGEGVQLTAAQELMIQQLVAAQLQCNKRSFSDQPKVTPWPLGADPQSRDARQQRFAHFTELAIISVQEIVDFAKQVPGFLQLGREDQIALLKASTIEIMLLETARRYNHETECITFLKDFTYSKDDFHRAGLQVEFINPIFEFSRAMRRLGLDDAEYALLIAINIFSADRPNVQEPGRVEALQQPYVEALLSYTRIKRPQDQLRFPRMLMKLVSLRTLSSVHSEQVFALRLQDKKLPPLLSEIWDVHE
hcDAF12 conf = hcDAF-12 agonism, confirmation assay; activation, % at 6.8 µM; shares compounds with hcDAF-12 act; AID 743032; HEK293 hcDAF-12 lit1-tk-luc reporter, luminescence; % of Δ7-dafachronic acid response; 3,400 compounds, 61% hits;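 active = mean activation across triplicate tests above the threshold derived from the earlier primary screen, cut at about 5.5% in these data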;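 also: 0% = DMSO only wells and 100% = 3 µM Δ7-dafachronic acid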
hgDAF12 conf = hgDAF-12 agonism, confirmation assay; shares compounds with hgDAF-12 ag; HEK293 GAL4-hgDAF12 luciferase reporter, agonist mode; percent of butyrate response; 3,300 compounds, 80% hits; activation, % at 6.8 µM;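 active = mean activation over triplicate wells above the hit cutoff derived from the earlier primary screen, cut at about 11% in these data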;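 also: 0% = DMSO low control and 100% = 2 mM sodium butyrate high control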
LXR ag 2 = activates human LXR-beta, counter-screen for DAF-12 agonists; shares compounds with hgDAF-12 ag; HEK293 Gal4-LXR luciferase reporter, 24 h; activation, % at 6.8 µM; 3,300 tested, under 10 active; AID 743051;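 active = mean activation of the triplicate above a set limit carried over from the primary screen, none filed active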
* = called active by the depositor; · = no result shown.

SMILES	hcDAF-12 act	hgDAF-12 ag	ssDAF-12 act	DAX1 inh-1	DAX1 inh-2	DAX1 conf	SF1 AF2mut Luc	hgDAF12 conf	LXR ag 2	others
CC(=O)c1c(C)[nH]c(C(=O)OCC(=O)Nc2ccc(Cl)c(S(=O)(=O)N(C)C)c2)c1C	-5	-13	-3	-2	-3	·	·	·	·
COc1ccc(/C=N/NC(=S)Nc2ccccc2)cc1	3	26*	-1	7.7*	1	10*	5.8*	15*	1
Cc1cccc(CN2CCN(C3CN(Cc4cn(Cc5ccc(C(F)(F)F)cc5)nn4)S(=O)(=O)C3)CC2)c1 (centres undefined)	-3	-1	-2	-2	·	·	·	·	·
CCOC(=O)CC[C@@H]1CC[C@]2(CCCN(C(=O)C(C)(C)C)C2)O1	1	4	-1	0	·	·	·	·	·
COc1ccc(-c2cc3nc(C)cc(N)n3n2)cc1	15*	20*	2.4*	5.4*	-3	18*	8.9*	19*	1	LXR ag=2;hcDAF12 conf=13*
Oc1ccc(-c2nnc(-c3ccc(O)cc3)nn2)cc1	6.5*	15*	1	5.5*	-1	13*	8.4*	21*	1
Nc1ccc2c(c1)C(=O)C(=O)c1ccccc1-2	-8	-17	-4	-5	-4	·	·	·	·
Cc1csc(-c2nc3ccccc3n2C(C(=O)NC(C)(C)C)c2cc3ccccc3o2)c1 (centres undefined)	9.4*	16*	1.9*	11*	·	6.6*	6.0*	18*	1	LXR ag=1;hcDAF12 conf=11*
CCC[C@H]1[C@@H](NC(=O)c2cccc(N(C)C)c2)CC[C@@]23CCCN2C(=O)CCC[C@@H]13	-3	3	-2	·	·	·	·	·	·
COc1ccc(-c2nnc(SCC(=O)/C(C#N)=C(\C)N)o2)cc1	6.7*	16*	1	4.7*	-1	13*	4.5*	18*	1	LXR ag=1;hcDAF12 conf=6.9*
CCCc1nc2c3ccccc3ccn2c1Cc1ccc(C)cc1	12*	18*	2.3*	6.0*	·	8.0*	4.3*	11*	1	LXR ag=1;hcDAF12 conf=13*
CCOC(=O)c1sc(NC(=O)Nc2ccccc2Cl)cc1C	15*	20*	1.1*	7.8*	0	14*	7.5*	24*	1	LXR ag=2;hcDAF12 conf=6.1*
Cn1nc(-c2ccc(Cl)cc2)c2cc(C(=O)NCCCN3CCOCC3)sc21	·	·	·	·	3	·	·	·	·
Cc1cc(/C=C(\C#N)C(=O)Nc2ccccc2F)c(C)[nH]1	5	17*	0	12*	2	15*	5.5*	16*	1
Cc1ccc(/C=N/N=C/c2ccc(C)s2)s1	9.1*	18*	0	5.1*	3	19*	7.7*	21*	1	LXR ag=2;hcDAF12 conf=8.2*
COC(=O)[C@]12C[C@H](CC(=O)NCCC(C)C)C(=O)N(CCc3ccc(OC)c(OC)c3)C1=C[C@H](COCc1ccccc1)O[C@@H]2C	-2	-3	-1	0	·	·	·	·	·
O=C(O)c1cc(-c2ccc3c(c2)OCCO3)n[nH]1	-1	5	-1	1	0	·	·	·	·
CN(C(=O)/C=C/c1cnc2ccccc2c1)C1CCCCC1	8.1*	17*	0.9*	7.8*	-1	17*	9.9*	15*	1	LXR ag=1;hcDAF12 conf=6.3*
COC(=O)C1=C(C)N(Cc2cccc(C(F)(F)F)c2)C(=NCc2cc(OC)c(OC)c(OC)c2)NC1c1ccc(F)cc1 (centres undefined)	3	0	0	0	·	·	·	·	·
Cc1cc(O)c(-c2cc(C(=O)Nc3cccnc3)[nH]n2)cc1C	6.3*	20*	1	4.8*	3	16*	7.0*	16*	1
C[C@H]1[C@H](NC(=O)c2ccc(C(F)(F)F)cc2)CC[C@@]23CCCN2C(=O)CCC[C@@H]13	-1	2	-2	·	·	·	·	·	·
O=C(NCCc1cn2ccsc2n1)C1CCCCC1	1	1	-1	0	2	·	·	·	·
CCN(CC)c1ccc(NC(=O)CSc2nc3ccccc3c(=O)n2-c2ccc(C)cc2)cc1	-3	3	-1	-2	·	·	·	·	·
COc1ccc(-c2cc(=NC(CC(C)C)C(=O)O)c3cc(C)ccc3o2)cc1 (centres undefined)	5	17*	1	5.2*	3	4.5*	5.2*	10	0
O=C(NC(=S)Nc1cc([N+](=O)[O-])ccc1O)c1ccc2c(c1)OCO2	9.2*	16*	0	10.0*	1	16*	7.4*	18*	1	LXR ag=2;hcDAF12 conf=9.7*
SMILES	hcDAF-12 act	hgDAF-12 ag	ssDAF-12 act	DAX1 inh-1	DAX1 inh-2	DAX1 conf	SF1 AF2mut Luc	hgDAF12 conf	LXR ag 2	others
C=CCNc1ncnc2c1cnn2-c1ccc(Cl)cc1	4	15*	0	8.8*	1	16*	8.1*	27*	1
Cn1c(NCCN2CCCC2)nc2cc(-c3ccccc3)sc2c1=O	0	0	0	1	·	·	·	·	·
Nc1[nH]c(C(=O)c2ccccc2)c(-c2ccc(Cl)c(F)c2)c1C(=O)c1c[nH]c2ccccc12	4	-1	0	0	·	·	·	·	·
COc1ccc2cc3cc(C(=O)N4CCCC(C)C4)oc3nc2c1 (centres undefined)	4	14*	0	7.4*	1	12*	8.9*	16*	1
CC(=NN1CCN(Cc2ccccc2Cl)CC1)c1ccc(O)cc1	2	1	-1	1	·	·	·	·	·
CCOC(=O)c1cc(-c2ccc3c(c2)OCCO3)n[nH]1	5	19*	0	5.3*	5.8*	13*	9.9*	17*	1
CCOC(=O)C1CCCN(C(=O)c2cc3cc4ccc(OC)cc4nc3o2)C1 (centres undefined)	·	·	·	·	0	·	·	·	·
OC[C@H]1O[C@@H](c2nc3ccc(-c4nc(-c5cccs5)no4)cc3[nH]2)C[C@@H]1O	6.1*	15*	1	4.8*	·	10*	8.7*	16*	1
O=C(O)C1CC=CCC1C(=O)Nc1ccccc1C(=O)N1CCN(c2ccc(Cl)cc2)CC1 (centres undefined)	-1	-2	0	1	·	·	·	·	·
O=C(CCc1ccccc1-c1ccccc1CCNC(=O)c1c(F)cccc1F)NCc1ccccc1	-3	-6	-1	-1	·	·	·	·	·

Source: PubChem
